Data as given in PubChem BioAssay (EPA / NIEHS).
Activity calls are given as the source filed them. The calls were made as follows: active = hit-call score of the fitted dose curve at least 0.9, where 1 is the maximum; inactive = score below 0.9.

Key:
[1] = ATG_GLI_CIS: Attagene CIS-FACTORIAL HepG2 Assay for human Zinc Finger Protein GLI1 (AID 2282945); conditions: HepG2, Attagene cis-factorial reporter mRNA, GLI element; actives raise or lower the signal
In short: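 Transiently transfected HepG2 cells report endogenous transcription factor activity via cis-element-driven reporter units. After 24 h compound exposure, reporter mRNA was measured by RT-PCR with capillary electrophoresis; bidirectional fitting against DMSO baseline.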

[2] = target: Bile acid receptor (Homo sapiens) (UniProt Q96RI1); test: ATG_IR1_CIS: Attagene CIS-FACTORIAL HepG2 Assay for human Nuclear Receptor Subfamily 1 Group H Member 4 (NR1H4), IR1 submotif (AID 2282946); conditions: IR1 reporter transcription, actives raise or lower the signal
Chain of Bile acid receptor (Homo sapiens) (Q96RI1 whole entry, looked up): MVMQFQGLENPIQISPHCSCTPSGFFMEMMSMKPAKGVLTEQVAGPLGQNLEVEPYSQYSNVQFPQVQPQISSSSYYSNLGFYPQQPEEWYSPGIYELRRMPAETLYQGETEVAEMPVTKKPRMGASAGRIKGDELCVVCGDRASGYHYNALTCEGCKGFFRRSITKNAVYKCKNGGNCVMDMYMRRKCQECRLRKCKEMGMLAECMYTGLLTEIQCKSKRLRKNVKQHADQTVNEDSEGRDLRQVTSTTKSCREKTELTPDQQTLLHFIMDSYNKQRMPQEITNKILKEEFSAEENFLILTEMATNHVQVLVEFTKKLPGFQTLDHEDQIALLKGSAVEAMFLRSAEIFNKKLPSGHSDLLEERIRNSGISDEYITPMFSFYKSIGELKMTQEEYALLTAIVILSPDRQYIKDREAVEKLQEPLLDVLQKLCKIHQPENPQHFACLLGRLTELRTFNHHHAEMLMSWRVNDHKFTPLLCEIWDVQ
In short: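 Fluorescence of capillary-separated, HpaI-digested RT-PCR reporter products gave IR1-element mRNA induction in HepG2 cells 24 h after dosing. Endogenous transcription factors drove the cis-regulated reporters; activity was fitted bidirectionally against DMSO.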

[3] = ATG_GRE_CIS: Attagene CIS-FACTORIAL HepG2 Assay for human Glucocorticoid Response Elements (GRE) (AID 2282947); conditions: HepG2 GRE cis-reporter, Attagene multiplex mRNA; actives raise or lower the signal
In short: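 Fluorescence intensity of reporter-specific cDNA fragments, separated by capillary electrophoresis, provides the signal. Constructs carry cis-regulating promoters in transiently transfected HepG2 liver cells; 24 h incubation; fitting is bidirectional against DMSO.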

[4] = ATG_ISRE_CIS: Attagene CIS-FACTORIAL HepG2 Assay for human Interferon Regulatory Factor 1 (IRF1) binding to an Interferon-Stimulated Response Element (ISRE) (AID 2282948); conditions: HepG2 ISRE cis-reporter (Attagene), mRNA transcription readout; actives raise or lower the signal
In short: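 Uses HepG2 liver cells transfected with cis-regulated reporters and measures mRNA 24 h post-dosing through RT-PCR, primer-extension labelling and capillary electrophoresis, with DMSO as negative control.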

[5] = ATG_M_32_CIS: Attagene CIS-FACTORIAL HepG2 Assay for M32 Transcription Factor (Internal Marker) (AID 2282949); conditions: HepG2 Attagene cis-factorial M32 reporter, mRNA; actives raise or lower the signal;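 also: background control marker of the multiplexed CIS panel rather than a real target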
In short: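 HepG2 human liver cells transiently transfected with cis-promoter-driven multiple reporter transcription units, dosed 24 h. Reporter mRNA quantified by RT-PCR, FAM-labelled primer extension, HpaI digest and capillary electrophoresis; bidirectional fit versus DMSO baseline.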

[6] = ATG_M_06_CIS: Attagene CIS-FACTORIAL HepG2 Assay for M06 Transcription Factor (Internal Marker) (AID 2282950); conditions: HepG2 Attagene CIS-FACTORIAL M06 internal marker reporter; actives raise or lower the signal
In short: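 Serves as a background control readout. Transfected HepG2 exposed to compounds for 24 h, then reporter transcripts quantified by fluorescent RT-PCR and capillary electrophoresis. Both directions fitted against DMSO baseline.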

[7] = target: Hypoxia-inducible factor 1-alpha (Homo sapiens) (UniProt Q16665); test: ATG_HIF1a_CIS: Attagene CIS-FACTORIAL HepG2 Assay for human Hypoxia Inducible Factor 1 (HIF1A) (AID 2282951); conditions: HepG2 Attagene cis-factorial HIF1a reporter transcription; actives raise or lower the signal
Chain of Hypoxia-inducible factor 1-alpha (Homo sapiens) (Q16665 whole entry, looked up): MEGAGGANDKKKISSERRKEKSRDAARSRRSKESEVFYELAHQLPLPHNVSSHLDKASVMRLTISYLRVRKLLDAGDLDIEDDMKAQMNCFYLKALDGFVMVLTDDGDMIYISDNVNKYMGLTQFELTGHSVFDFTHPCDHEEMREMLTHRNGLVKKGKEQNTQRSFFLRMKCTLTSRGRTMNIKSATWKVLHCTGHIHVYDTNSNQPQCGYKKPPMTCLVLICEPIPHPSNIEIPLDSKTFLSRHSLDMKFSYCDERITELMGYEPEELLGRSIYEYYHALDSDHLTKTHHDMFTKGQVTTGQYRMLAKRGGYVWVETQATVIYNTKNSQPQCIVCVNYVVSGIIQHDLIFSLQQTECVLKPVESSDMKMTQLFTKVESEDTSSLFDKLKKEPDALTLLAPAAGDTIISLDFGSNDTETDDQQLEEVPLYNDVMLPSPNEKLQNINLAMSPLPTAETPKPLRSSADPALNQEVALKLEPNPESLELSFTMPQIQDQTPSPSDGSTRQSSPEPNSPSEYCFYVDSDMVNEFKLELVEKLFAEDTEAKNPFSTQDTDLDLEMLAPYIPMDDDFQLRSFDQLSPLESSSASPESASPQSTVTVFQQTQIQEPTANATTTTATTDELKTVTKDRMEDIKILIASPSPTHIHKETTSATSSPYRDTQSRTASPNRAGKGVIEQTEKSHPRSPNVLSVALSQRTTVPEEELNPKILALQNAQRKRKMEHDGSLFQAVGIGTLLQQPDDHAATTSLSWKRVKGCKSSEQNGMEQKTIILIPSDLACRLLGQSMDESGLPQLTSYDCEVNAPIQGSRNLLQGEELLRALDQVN
In short: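 HepG2 cells transiently transfected with multiple cis-regulated reporter transcription units measure endogenous transcription factor activity. After 24 h exposure, reporter mRNA is quantified by RT-PCR with 6-FAM labelling, HpaI digestion and capillary electrophoresis. Bidirectional fitting against DMSO.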

[8] = target: Hepatocyte nuclear factor 6 (Homo sapiens) (UniProt Q9UBC0); test: ATG_HNF6_CIS: Attagene CIS-FACTORIAL HepG2 Assay for human Hepatocyte Nuclear Factor 6 (HNF6) (AID 2282952); conditions: HepG2 Attagene cis-factorial HNF6 reporter transcription; actives raise or lower the signal
Chain of Hepatocyte nuclear factor 6 (Homo sapiens) (Q9UBC0 whole entry, looked up): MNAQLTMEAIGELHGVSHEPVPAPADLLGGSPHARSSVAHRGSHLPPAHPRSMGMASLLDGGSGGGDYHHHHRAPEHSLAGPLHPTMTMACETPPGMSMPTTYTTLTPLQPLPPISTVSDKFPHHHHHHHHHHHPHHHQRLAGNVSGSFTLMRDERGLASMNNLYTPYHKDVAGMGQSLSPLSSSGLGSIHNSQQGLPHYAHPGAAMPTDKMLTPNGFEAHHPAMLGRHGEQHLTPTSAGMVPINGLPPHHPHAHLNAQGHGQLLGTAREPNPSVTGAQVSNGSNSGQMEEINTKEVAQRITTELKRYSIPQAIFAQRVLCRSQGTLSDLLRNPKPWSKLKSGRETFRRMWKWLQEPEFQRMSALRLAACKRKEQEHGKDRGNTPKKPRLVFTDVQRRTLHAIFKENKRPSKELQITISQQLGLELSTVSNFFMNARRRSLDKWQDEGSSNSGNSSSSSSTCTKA
In short: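 Endogenous factor activity read in transiently transfected HepG2 via promoter-regulated reporter transcripts. RNA harvested 24 h post-dosing, reverse-transcribed, PCR-amplified, FAM-labelled, HpaI-digested and resolved by capillary electrophoresis; fitted in both directions against DMSO.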

[9] = target: Heat shock factor protein 1 (Homo sapiens) (UniProt Q00613); test: ATG_HSE_CIS: Attagene CIS-FACTORIAL HepG2 Assay for human Heat Shock Transcription Factor 1 (HSE) (AID 2282953); conditions: HepG2 HSE cis-reporter, Attagene RNA transcription; actives raise or lower the signal
Chain of Heat shock factor protein 1 (Homo sapiens) (Q00613 whole entry, looked up): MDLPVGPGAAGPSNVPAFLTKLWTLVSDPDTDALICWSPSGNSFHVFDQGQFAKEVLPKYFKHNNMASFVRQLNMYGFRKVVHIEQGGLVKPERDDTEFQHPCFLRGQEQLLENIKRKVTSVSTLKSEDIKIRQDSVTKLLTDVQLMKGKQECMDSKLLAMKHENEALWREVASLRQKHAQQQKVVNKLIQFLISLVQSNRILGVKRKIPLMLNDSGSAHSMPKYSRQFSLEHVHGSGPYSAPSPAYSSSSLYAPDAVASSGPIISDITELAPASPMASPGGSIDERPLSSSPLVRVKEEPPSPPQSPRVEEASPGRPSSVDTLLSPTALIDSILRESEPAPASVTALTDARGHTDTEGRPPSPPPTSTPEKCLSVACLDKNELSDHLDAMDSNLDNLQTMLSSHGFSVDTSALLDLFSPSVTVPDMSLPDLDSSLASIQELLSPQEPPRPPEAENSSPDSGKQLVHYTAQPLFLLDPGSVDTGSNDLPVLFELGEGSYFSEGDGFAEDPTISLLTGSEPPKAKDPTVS
In short: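 Endogenous transcription factor activity in transiently transfected HepG2, read as reporter mRNA by RT-PCR with fluorescent capillary electrophoresis after 24 h. Gain or loss of signal fitted versus DMSO baseline.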

[10] = ATG_MRE_CIS: Attagene CIS-FACTORIAL HepG2 Assay for human Metal Responsive Element (MRE) (AID 2282954); conditions: HepG2 MRE cis-reporter transcription, Attagene multiplex; actives raise or lower the signal
In short: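 Measured here is mRNA induction from an MRE cis-element reporter in HepG2 after 24 h, quantified by fluorescence of labelled RT-PCR products on capillary electrophoresis; gain- and loss-of-signal fits use DMSO as baseline.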

[11] = ATG_PBREM_CIS: Attagene CIS-FACTORIAL HepG2 Assay for human Phenobarbital-responsive Enhancer Module (PBREM) (AID 2282955); conditions: HepG2 PBREM cis-reporter, Attagene multiplexed transcription; actives raise or lower the signal
In short: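 HepG2 cells transiently transfected with multiple cis-regulated reporter units measure endogenous transcription factor activity; 24 h compound exposure. Reporter mRNA quantified by RT-PCR, fluorescent labelling, HpaI digestion and capillary electrophoresis; bidirectional fit versus DMSO.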

[12] = target: Paired box protein Pax-6 (Homo sapiens) (UniProt P26367); test: ATG_Pax6_CIS: Attagene CIS-FACTORIAL HepG2 Assay for human Paired Box 6 (PAX6) (AID 2282956); conditions: HepG2 CIS-FACTORIAL PAX6 reporter transcription, RNA readout; actives raise or lower the signal
Chain of Paired box protein Pax-6 (Homo sapiens) (P26367 whole entry, looked up): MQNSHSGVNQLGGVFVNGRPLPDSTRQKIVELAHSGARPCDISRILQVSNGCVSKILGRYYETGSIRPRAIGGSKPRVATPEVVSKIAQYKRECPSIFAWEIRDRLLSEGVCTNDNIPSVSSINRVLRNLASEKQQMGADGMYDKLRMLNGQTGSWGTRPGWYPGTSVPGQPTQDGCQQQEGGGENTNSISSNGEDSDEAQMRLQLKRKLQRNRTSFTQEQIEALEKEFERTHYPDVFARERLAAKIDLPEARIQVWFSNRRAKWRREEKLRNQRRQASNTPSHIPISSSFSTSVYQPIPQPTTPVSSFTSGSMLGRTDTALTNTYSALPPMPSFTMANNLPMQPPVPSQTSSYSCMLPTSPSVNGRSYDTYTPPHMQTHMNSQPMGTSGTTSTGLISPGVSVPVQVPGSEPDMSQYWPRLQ
In short: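 DMSO-referenced bidirectional fits of reporter mRNA fluorescence; HepG2 with transient cis-promoter MRTUs, 24 h post-dose, RT-PCR plus capillary electrophoresis detection.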

[13] = ATG_PXRE_CIS: Attagene CIS-FACTORIAL HepG2 Assay for human Pregnane X Receptor Element (PXRE) (AID 2282957); conditions: HepG2 Attagene CIS-FACTORIAL PXRE reporter, mRNA; actives raise or lower the signal
In short: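 Reporter transcripts under endogenous PXR-responsive cis-regulation quantified from total RNA of transfected HepG2 cells 24 h post-dosing, via RT-PCR with fluorescent primer extension and capillary electrophoresis. Gain or loss of signal fitted against DMSO baseline.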

[14] = ATG_PPRE_CIS: Attagene CIS-FACTORIAL HepG2 Assay for human Peroxisome Proliferator-activated Response Element (PPRE) (AID 2282958); conditions: HepG2 PPRE cis-element reporter, Attagene transcription factor profiling; actives raise or lower the signal
In short: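 HepG2 cells are transiently transfected with multiplexed cis-promoter reporter units to report endogenous PPAR activity. After 24 h dosing, reporter mRNA is read by RT-PCR and capillary electrophoresis. Fitting is bidirectional against DMSO.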

[15] = ATG_Sox_CIS: Attagene CIS-FACTORIAL HepG2 Assay for human SRY-box transcription factor (SOX) (AID 2282960); conditions: HepG2 Attagene cis-factorial SOX reporter, mRNA; actives raise or lower the signal
In short: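 HepG2 cells transiently transfected with multiple cis-regulated reporter units, then dosed for 24 h. Reporter mRNA quantified by RT-PCR, fluorescent labelling, HpaI digestion and capillary electrophoresis; bidirectional fit versus DMSO.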

[16] = target: Transcription factor Sp1 (Homo sapiens) (UniProt P08047); test: ATG_Sp1_CIS: Attagene CIS-FACTORIAL HepG2 Assay for human Specificity Protein 1 (Sp1) (AID 2282961); conditions: HepG2 Sp1 cis-reporter transcription, actives raise or lower the signal
Chain of Transcription factor Sp1 (Homo sapiens) (P08047 whole entry, looked up): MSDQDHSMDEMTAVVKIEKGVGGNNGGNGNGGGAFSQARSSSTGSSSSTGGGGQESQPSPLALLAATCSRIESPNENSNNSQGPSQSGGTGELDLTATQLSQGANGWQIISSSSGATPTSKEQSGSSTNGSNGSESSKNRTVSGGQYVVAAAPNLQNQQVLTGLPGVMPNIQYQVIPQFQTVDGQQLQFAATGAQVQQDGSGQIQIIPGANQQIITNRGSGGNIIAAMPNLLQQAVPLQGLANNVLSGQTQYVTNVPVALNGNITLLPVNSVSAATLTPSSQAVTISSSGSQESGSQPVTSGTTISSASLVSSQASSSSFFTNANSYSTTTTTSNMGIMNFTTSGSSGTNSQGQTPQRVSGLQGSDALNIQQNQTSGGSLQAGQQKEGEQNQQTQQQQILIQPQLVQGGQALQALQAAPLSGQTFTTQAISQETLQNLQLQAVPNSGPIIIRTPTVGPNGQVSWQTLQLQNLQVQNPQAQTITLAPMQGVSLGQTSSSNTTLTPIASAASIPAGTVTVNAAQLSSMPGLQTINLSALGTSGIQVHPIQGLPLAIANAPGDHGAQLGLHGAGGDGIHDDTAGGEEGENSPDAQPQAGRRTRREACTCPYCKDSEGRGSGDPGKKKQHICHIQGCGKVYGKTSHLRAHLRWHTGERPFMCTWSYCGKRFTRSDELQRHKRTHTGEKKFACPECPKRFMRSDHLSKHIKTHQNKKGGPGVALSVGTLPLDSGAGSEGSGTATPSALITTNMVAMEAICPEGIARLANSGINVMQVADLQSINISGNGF
In short: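 HepG2 cells transiently transfected with multiplexed cis-regulated reporter constructs, chemical exposure 24 h. Reporter mRNA quantified by RT-PCR with capillary electrophoresis; bidirectional fit relative to DMSO.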

[17] = ATG_SREBP_CIS: Attagene CIS-FACTORIAL HepG2 Assay for human Sterol Regulatory Element Binding (SREBP) (AID 2282962); conditions: HepG2 Attagene cis-factorial SREBP reporter, mRNA; actives raise or lower the signal
In short: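 In this cis-format assay, HepG2 liver cells express reporters controlled by promoter elements responsive to native transcription factors. Exposure lasts 24 h; reporter mRNA fluorescence from capillary electrophoresis gives the signal, fitted bidirectionally against DMSO.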

[18] = target: Signal transducer and activator of transcription 3 (Homo sapiens) (UniProt P40763); test: ATG_STAT3_CIS: Attagene CIS-FACTORIAL HepG2 Assay for human Signal Transducer and Activator of Transcription 3 (STAT3) (AID 2282963); conditions: HepG2, Attagene cis-factorial STAT3 reporter transcription; actives raise or lower the signal
Chain of Signal transducer and activator of transcription 3 (Homo sapiens) (P40763 whole entry, looked up, the tested form may be a part): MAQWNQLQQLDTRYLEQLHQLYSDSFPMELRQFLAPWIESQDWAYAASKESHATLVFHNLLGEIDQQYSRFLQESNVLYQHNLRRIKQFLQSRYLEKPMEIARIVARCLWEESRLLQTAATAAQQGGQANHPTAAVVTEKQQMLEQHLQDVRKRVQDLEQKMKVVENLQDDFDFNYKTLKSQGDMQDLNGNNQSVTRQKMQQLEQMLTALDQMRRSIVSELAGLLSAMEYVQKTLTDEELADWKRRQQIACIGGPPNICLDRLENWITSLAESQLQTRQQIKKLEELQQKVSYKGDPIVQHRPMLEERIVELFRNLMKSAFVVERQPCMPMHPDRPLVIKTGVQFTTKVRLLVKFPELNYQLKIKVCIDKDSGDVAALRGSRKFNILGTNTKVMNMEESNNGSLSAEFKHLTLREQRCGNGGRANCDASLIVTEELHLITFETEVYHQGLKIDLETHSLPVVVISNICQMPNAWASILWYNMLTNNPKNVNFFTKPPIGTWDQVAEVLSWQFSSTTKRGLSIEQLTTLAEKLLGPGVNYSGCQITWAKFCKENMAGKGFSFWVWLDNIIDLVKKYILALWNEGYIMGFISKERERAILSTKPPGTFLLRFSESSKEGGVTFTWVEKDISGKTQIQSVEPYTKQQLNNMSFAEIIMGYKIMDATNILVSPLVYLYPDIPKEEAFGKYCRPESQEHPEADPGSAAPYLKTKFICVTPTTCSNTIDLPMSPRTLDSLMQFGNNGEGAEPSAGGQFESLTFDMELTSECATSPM
In short: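 Fluorescence intensity of 6-FAM-labelled reporter fragments, separated by capillary electrophoresis after RT-PCR, gave the signal. Cells were HepG2 transfected with cis-element reporter units and treated 24 h; fitting was bidirectional relative to DMSO.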

[19] = ATG_TA_CIS: Attagene CIS-FACTORIAL HepG2 Assay for human TA Basal Promoter (AID 2282964); conditions: HepG2 Attagene CIS-factorial TA basal promoter reporter; actives raise or lower the signal
In short: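 Background-control readout: TA basal promoter reporter mRNA, fitted in both directions relative to DMSO. Measured by RT-PCR and capillary electrophoresis 24 hours after treating HepG2 human liver cells transiently carrying multiplexed cis-regulated reporter constructs.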

[20] = ATG_RORE_CIS: Attagene CIS-FACTORIAL HepG2 Assay for human RAR-related Orphan Receptor Element (RORE) (AID 2282959); conditions: HepG2 Attagene cis-factorial RORE reporter, mRNA; actives raise or lower the signal
In short: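 HepG2 cells carrying transiently transfected cis-regulated reporter units; RORE-driven reporter mRNA quantified 24 h post-dosing by RT-PCR, 6-FAM primer extension, HpaI digestion and capillary electrophoresis. Bidirectional fit versus DMSO.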

Measured: AC50

Cc1ccc(S(=O)(=O)C(I)I)cc1
active: [1] 6.16 µM | [2] 42.7 µM | [3] 3.45 µM | [4] 4.8 µM | [8] 33.4 µM | [9] 10.4 µM | [10] 8.81 µM | [12] 14.9 µM | [13] 8.89 µM | [14] 62.5 µM | [16] 9.07 µM | [17] 4.34 µM | [18] 7.8 µM
inactive: [5] | [6] | [7] | [11] | [15] | [19]

CCCCC(CC)COC(=O)c1ccc(N(C)C)cc1 (stereo not given)
inactive: [1] | [2] | [3] | [4] | [5] | [6] | [7] | [8] | [9] | [10] | [11] | [12] | [20] | [15] | [16] | [17] | [18] | [19]
active: [13] 8.25 µM | [14] 32.6 µM

CCCCCCCC/C=C\CCCCCCCC(=O)OCC(O)CO (stereo not given)
inactive: [1] | [2] | [3] | [4] | [5] | [6] | [8] | [9] | [10] | [11] | [12] | [13] | [14] | [20] | [15] | [16] | [17] | [18] | [19]
active: [7] 100 µM

CC(C)(C)c1cc(CCC(=O)OCC(COC(=O)CCc2cc(C(C)(C)C)c(O)c(C(C)(C)C)c2)(COC(=O)CCc2cc(C(C)(C)C)c(O)c(C(C)(C)C)c2)COC(=O)CCc2cc(C(C)(C)C)c(O)c(C(C)(C)C)c2)cc(C(C)(C)C)c1O
inactive: [1] | [2] | [3] | [4] | [5] | [6] | [7] | [8] | [9] | [10] | [11] | [12] | [14] | [20] | [15] | [16] | [17] | [18] | [19]

O=C1OC(=O)c2ccc3c4c(ccc1c24)C(=O)OC3=O
inactive: [1] | [2] | [3] | [4] | [5] | [6] | [7] | [8] | [10] | [11] | [12] | [13] | [14] | [20] | [15] | [16] | [17] | [18] | [19]

C[Si](Cl)(Cl)CCC(F)(F)C(F)(F)C(F)(F)C(F)(F)C(F)(F)C(F)(F)F
inactive: [1] | [2] | [3] | [4] | [5] | [6] | [7] | [8] | [10] | [11] | [12] | [13] | [14] | [20] | [15] | [16] | [17] | [18] | [19]

O=C(O)C(F)(F)C(F)(F)C(F)(F)C(=O)O
inactive: [1] | [2] | [3] | [4] | [5] | [6] | [7] | [8] | [9] | [10] | [11] | [12] | [14] | [20] | [15] | [16] | [17] | [18] | [19]
